Compounds without any hit were thinned out: in the full panel of roughly 83,000, 20% have a hit.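 Assay: single dose, 48 h. Readout: percent growth (0 = no net growth; negative = cell death). Active: <10.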 A number with no mark means an inactive call. The source made the active and inactive calls.

What all share (experiment): NCI-60 one-dose screen, 48 h (100 = growth as untreated, 0 = no growth, -100 = all killed)
Holding throughout (conditions): 10 µM

Assay [1] has as its system NCI-H23 lung.
Assay [2] deals with NCI-H226 lung.
The subject of assay [3] is HOP-62 NSCLC.
Assay [4] concerns NCI-H460 lung.
The test system of assay [5] is HOP-92 NSCLC.
For assay [6], the system named is NCI-H522 lung.
The subject of assay [7] is A549/ATCC NSCLC.
The subject of assay [8] is 786-0 renal.
In assay [9] the test system is COLO 205 colon.

Take `C=CCN(CC=C)C(=O)[C@H](CC)[C@@H]1CC[C@@H](C)[C@@H]([C@H](C)[C@@H](O)[C@@H](C)C(=O)[C@H](CC)C2O[C@]3(C=CC(=O)[C@]4(CC[C@@](C)([C@H]5CC[C@](O)(CC)[C@H](C)O5)O4)O3)[C@H](C)C[C@@H]2C)O1` (some centres not stated): the growth in assay [1] is 18.6%; in assay [2], 13.8%; in [3], 31.4%; in [4], 15.2%; in assay [5] it was -8.35% (active); in assay [6] it was 11.6%. Also, the growth in assay [7] is 24.1%; in assay [8], 44.3%; in [9], 1.18% (active).

With `COc1ccc(-c2nc(-c3nc4ccc(C)cc4[nH]3)cc3c2[nH]c2ccccc23)cc1`, the growth in assay [1] is 39%; in assay [2], 63.9%; in [3] it was 55.3%; in assay [4] it was 32.8%; in assay [5], 33%; in assay [6] it was 14.7%. Moreover, the growth in assay [7] was 28%; in assay [8] it was 69.9%; in assay [9], 46.9%.

As for `O=C(Nc1ccc(NS(=O)(=O)c2ccc(F)cc2)cc1)C12CC3CC(CC(C3)C1)C2`, the growth in [1] was 94.9%; in assay [2], 92%; in assay [3], 104%; in [4] it was 101%; in [5] it was 106%; in assay [6] it was 86.4%. The growth in assay [7] was 86.6%; in assay [8], 103%; in assay [9], 101%.

`OCC1OC(n2cnc3c(NCc4ccco4)ncnc32)C(O)C1O` (configuration not stated): the growth is 18% in assay [1]; 51.8% in assay [2]; 43.2% in assay [3]; 23.1% in [4]; -10.8% (active) in [5]; 23.8% in [6]. The figures for the growth in assay [7], in assay [8] and in assay [9] were 22.2%, 18.2% and 19.6%, respectively.

As to `O=C(Nc1ccc2c(O)cc(S(=O)(=O)O)cc2c1)c1ccc([N+](=O)[O-])cc1`, the growth in [1] was 100%; in [2] it was 96.2%; in assay [3] it was 83.3%; in [4], 107%; in assay [5], 89.8%; in assay [6], 84.7%. Moreover, the growth in assay [7] was 79.3%; in assay [8] it was 98.6%; in assay [9], 91.8%.

On to `Cc1cc(CCNC=O)c(C)c2c1sc1ccccc12`, for which the growth in assay [1] was 86.6%; in assay [2], 77.2%; in assay [3], 86.2%; in assay [4], 104%; in assay [5], 91.2%; in assay [6], 101%. Also, the growth in [7] is 82.9%; in [8], 106%; in assay [9], 124%.

Consider `O=C(CCl)Nc1ccc(Cc2ccc(NC(=O)CCl)cc2)cc1`, for which the growth is -10.4% (active) in assay [1]; -16.2% (active) in [2]; 33.2% in assay [3]; -29.3% (active) in [4]; 46.3% in assay [5]; -81% (active) in [6]. Besides, the growth is 25.3% in assay [7], -20.2% (active) in assay [8] and -56.1% (active) in assay [9].

For `COc1cc(-c2nn(-c3ccc(NC(=O)NCCCNC(=O)c4ccccc4)cc3)cc2-c2ccncc2)ccc1Cl`, the growth in assay [1] is 28.8%; in assay [2] it was 56.1%; in assay [3], 41.5%; in assay [4], 6.81% (active); in assay [5] it was -0.43% (active); in assay [6], 3.7% (active). In addition, the figures for the growth in assay [7], in assay [8] and in [9] were 26%, 14.8% and -43.4% (active), respectively.

As for `COc1ccc(C(c2ccc(OCCN(C)C)cc2)c2cc3ccccc3c3ccccc23)cc1` (configuration not stated), the growth was 78.4% in [1]; 87.5% in assay [2]; 92.5% in [3]; -28.6% (active) in assay [4]; 63.6% in assay [5]; 75% in [6]. The growth in assay [7] was 55%; in [8], 50.6%; in assay [9], -50.6% (active).

With `Cc1cc(=O)n2nnc3cc(C(F)(F)F)ccc3n12`, the growth in assay [1] was 101%; in assay [2], 115%; in [3], 117%; in [4], 114%; in assay [5] it was 93.9%; in assay [6] it was 97.4%. The growth in assay [7] was 105%; in assay [8], 104%; in assay [9], 108%.

In the case of `O=C(Nc1nc(-c2ccccc2)nc2c1sc(=S)n2-c1ccccc1)C(F)(F)F`, the growth was 89.9% in assay [1]; 90.3% in [2]; 101% in assay [3]; 99.3% in assay [4]; 81.4% in assay [5]; 86.6% in assay [6]. The figures for the growth in assay [7], in assay [8] and in assay [9] were 74.9%, 98.9% and 115%, respectively.

On to `CCOC(=O)CC(S(=O)(=O)c1ccccc1)S(=O)(=O)c1ccccc1`, for which the growth was 98.3% in assay [1]; 95.7% in [2]; 109% in [3]; 103% in [4]; 89.7% in assay [5]; -11.9% (active) in assay [6]. Further, the growth was 95.3% in [7], 115% in [8] and -87.1% (active) in assay [9].

Regarding `C=CCN(CC=C)C(=O)[C@H](CC)[C@@H]1CC[C@@H](C)[C@@H]([C@H](C)[C@@H](O)[C@@H](C)C(=O)[C@H](CC)C2O[C@]3(C=C[C@@H](O)[C@]4(CC[C@@](C)([C@H]5CC[C@](O)(CC)[C@H](C)O5)O4)O3)[C@H](C)C[C@@H]2C)O1` (some centres not stated), the growth is 6.23% (active) in [1]; -0.687% (active) in assay [2]; 12% in assay [3]; 3.23% (active) in assay [4]; -23.9% (active) in assay [5]; -2.7% (active) in [6]. For the same compound, the figures for the growth in [7], in assay [8] and in [9] were 11.5%, 20% and -62.4% (active), respectively.

As for `N#CC1=C(N)Oc2cc(N)ccc2C1c1cccnc1` (configuration not stated), the growth in [1] was 92.1%; in assay [2], 101%; in [3], 92.7%; in [4], 97.5%; in [5], 111%; in assay [6], 75%. Moreover, the values for the growth in assay [7], in assay [8] and in assay [9] were 100%, 90.7% and 113%, respectively.

Take `Nc1ncnc2c1ncn2C1(CO)OCC(O)C(O)C1O` (configuration not stated): the growth in [1] was 96.8%; in assay [2] it was 107%; in assay [3] it was 91.4%; in assay [4], 107%; in assay [5], 113%; in [6], 82.4%. The values for the growth in assay [7], in [8] and in [9] were 96.7%, 101% and 113%, respectively.

As to `Cc1ccc(C(=O)/C=C/c2ccccc2)s1`, the growth is 109% in [1]; 93.8% in assay [2]; 120% in assay [3]; 108% in assay [4]; 144% in [5]; 93.5% in [6]. Also, the growth is 101% in assay [7], 86.7% in assay [8] and 134% in assay [9].

Consider `COc1ccc(/C=c2\sc3n(c2=O)C(c2cc(OC)c(OC)c(OC)c2)C=C(c2ccc(OC)c(OC)c2)N=3)cc1OC` (configuration not stated), for which the growth in assay [1] was 103%; in [2], 108%; in [3], 103%; in assay [4] it was 107%; in assay [5], 63.3%; in assay [6], 58.1%. The growth in [7] is 100%; in [8], 78.1%; in assay [9], 97.3%.

As to `O=C(Nc1cccc2c1CCCC2)c1cc2ccccc2cc1O`, the growth in assay [1] was 3.43% (active); in assay [2], 35.1%; in [3], 69.9%; in [4], 27.3%; in assay [5] it was -20.6% (active); in [6], 18.8%. The results for the growth in assay [7], in [8] and in assay [9] were 33.8%, 43.7% and 92.3%, respectively.

Regarding `CN1CCN(CCCn2c(=O)c3sc4ncccc4c3n3nnc(-c4ccccc4)c23)CC1`, the growth is 77.3% in [1]; 108% in assay [2]; 21.7% in [3]; -77.1% (active) in assay [4]; 48.9% in assay [5]; -83.9% (active) in [6]. The growth in assay [7] is 12%; in assay [8], 5.36% (active); in assay [9], -96.5% (active).

As for `CCOC(=O)CN(c1sc(C)c(C)c1C(=O)OCC)S(=O)(=O)c1ccc(C)cc1`, the growth in assay [1] was 94.3%; in assay [2] it was 77.2%; in assay [3], 94.1%; in assay [4] it was 98%; in assay [5] it was 85.2%; in assay [6] it was 108%. Also, the growth in assay [7] is 91.6%; in assay [8], 92.8%; in assay [9], 108%.

Consider `Cc1cc(SC#N)cc(C(C)(C)C)c1O`, for which the growth in [1] was 93.1%; in assay [2] it was 102%; in [3], 100%; in assay [4], 104%; in assay [5], 81.7%; in [6], 68.1%. The growth in [7] is 81.9%; in [8] it was 101%; in [9], 101%.

For `Cc1ccc(/C=C2/C(=O)N(C)c3ccc(S(=O)(=O)Nc4ccc(C(C)(C)C)cc4)cc32)s1`, the growth is 67% in assay [1]; 63.9% in [2]; 24.8% in assay [3]; 98% in [4]; 79.2% in assay [5]; 75.5% in assay [6]. Further, the growth is 68.5% in [7], 67.4% in assay [8] and 86.5% in [9].

In the case of `Nc1ccc(/C=N/Nc2ccnc3c(O)cccc23)c2cccnc12`, the growth in assay [1] is 74.6%; in assay [2], 84%; in [3], 64.4%; in [4], 25.9%; in [5], 88.1%; in [6], 41.3%. Also, the growth in assay [7] was 42.6%; in assay [8] it was 50.7%; in assay [9], 104%.

Take `Cc1nn(-c2ccc(-c3ccc(OC(F)(F)F)cc3)cc2)c2nc(Cc3ccccc3)nc(N)c12`: the growth in [1] was 64.9%; in assay [2] it was 42.5%; in assay [3], 45.9%; in assay [4], 3.39% (active); in [5], 59%; in assay [6], 73.7%. In addition, the growth was 16.7% in [7], 5.79% (active) in assay [8] and 65.2% in assay [9].

`Cc1ccc2nc(Cl)c(-c3nc4ccccc4o3)cc2c1`: the growth in [1] was 77.6%; in [2] it was 90.7%; in [3] it was 92.7%; in assay [4] it was 106%; in assay [5], 83%; in assay [6], 90.3%. Besides, the growth was 99.6% in assay [7], 99.5% in assay [8] and 89.5% in [9].

For `COc1ccc2c(c1)C(=O)/C(=C/c1cccc(OCC(=O)c3ccc([N+](=O)[O-])cc3)c1)CO2`, the growth in assay [1] was -15% (active); in assay [2], 70.5%; in assay [3], 77%; in assay [4], 73.9%; in assay [5] it was 60.9%; in [6], -53.4% (active). The growth is 23.7% in [7], 82.8% in assay [8] and 98.4% in assay [9].

`COC1OC(COS(=O)OC)C(O)C(O)C1OS(=O)OC` (configuration not stated): the growth in [1] was 101%; in assay [2], 95.7%; in [3] it was 104%; in assay [4] it was 101%; in assay [5], 108%; in [6] it was 98.5%. Besides, the growth is 103% in assay [7], 106% in assay [8] and 110% in assay [9].

Take `Cc1ccc(C)c(COc2cc(NC(=O)c3ccc4c(c3)OCO4)ccc2N(C)S(C)(=O)=O)c1`: the growth in assay [1] was 9.96% (active); in [2], 37%; in assay [3], 16.1%; in assay [4] it was -9.36% (active); in assay [5], 23.1%; in assay [6] it was -15.9% (active). In addition, the growth in [7] was 21.9%; in [8], 6.5% (active); in assay [9], -68.3% (active).

These data come from PubChem BioAssay (NCI).
